Assay [1] is described as follows: NCI Yeast Anticancer Drug Screen. Data for the rad50 strain (AID 155).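 Also: 0% = growth of vehicle-only cultures of the same strain.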 Conditions: S. cerevisiae rad50 strain growth inhibition, hits give high values. The method in brief: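 DNA repair mutant yeast, compound exposure, growth read-out; inhibition is taken relative to vehicle.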
A short description of assay [2]: NCI Yeast Anticancer Drug Screen. Data for the mec2-1 strain (AID 157). Conditions: S. cerevisiae mec2-1 strain, hits give high values. The method in brief:
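mec2-1 yeast strain, carrying an alteration in DNA damage repair or cell cycle control, was exposed to compounds; growth inhibition was measured relative to vehicle-treated controls.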

The nature of assay [3]: NCI Yeast Anticancer Drug Screen. Data for the sgs1 mgt1 strain (AID 161).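 Also: 0% = growth of cultures given vehicle only.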 Conditions: S. cerevisiae sgs1 mgt1 strain, hits give high values. The method in brief: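 Growth of a repair-deficient yeast mutant was monitored after compound treatment and expressed as inhibition relative to vehicle-treated cultures.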
A short description of assay [4]: NCI Yeast Anticancer Drug Screen. Data for the cln2 rad14 strain (AID 165).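 Also: 0% = growth equal to vehicle treated cultures.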 Conditions: S. cerevisiae cln2 rad14 strain, hits give high values. The method in brief: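 Yeast carrying cln2 and rad14 alterations (cell cycle control and DNA damage repair) were exposed to compounds. Growth inhibition was measured against vehicle-treated controls.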
Assay [5] in a line: NCI Yeast Anticancer Drug Screen. Data for the bub3 strain (AID 167). To be noted: S. cerevisiae bub3 mutant strain, hits give high values. The method in brief:
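In this screen, a yeast mutant lacking normal mitotic checkpoint function is challenged with compound. Relative growth versus vehicle gives the inhibition value.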

Assay [6] can be described thus: NCI Yeast Anticancer Drug Screen. Data for the mlh1 rad18 strain (AID 175). To be noted: S. cerevisiae mlh1 rad18 strain growth inhibition, hits give high values. The method in brief:
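Growth inhibition of the yeast strain was measured after compound exposure and expressed relative to vehicle-treated controls. The strain carries defined defects in DNA damage repair.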

Where [7] appears, read: at 5.0 µM (retest, dose inferred, filed as 0.5).
Where [8] appears, read: at 50.0 µM (retest, dose inferred, filed as 5.0).

“And” between values parts separate entries of the source, which are not always exact repeats. Equal values may be shown once. The panel holds about 79,000 compounds, 15% with a hit somewhere; the sample as a whole holds those more often. Values without a mark were called inactive. The source made the active and inactive calls. Rule as the data show it: active = growth inhibition above about 70%; inactive = the rest.

As to `CCC[CH2][Sn]([CH2]CCC)([O]C(=O)C(N)CSC)[O]C(=O)C(N)CSC` (centres undefined), the growth inhibition in assay [1] (setting [7]) is 7%; in assay [1] (setting [8]) it was 7%; in assay [1] (at 50.0 µM), 90% (active); in assay [2] (setting [7]), 10%; in assay [2] (setting [8]), 10%; in assay [2] (at 50.0 µM), 89.3% (active). Further, the growth inhibition in assay [3] (setting [7]) is -5%; in assay [3] (setting [8]) it was -5%; in assay [3] (at 50.0 µM), 86.2% (active); in assay [4] (setting [7]), 1%; in assay [4] (setting [8]) it was 1%; in assay [4] (at 50.0 µM), 52.9%. In addition, the growth inhibition in assay [5] (setting [7]) is -4%; in assay [5] (setting [8]), -4%; in assay [5] (at 50.0 µM), 88.8% (active); in assay [6] (setting [7]) it was -18%; in assay [6] (setting [8]), -18%; in assay [6] (at 50.0 µM), 83.1% (active).
On to `CCn1c(O)c(C(=O)NC(C)c2ccc([N+](=O)[O-])cc2)c(=O)n(CC)c1=S` (centres undefined), for which the growth inhibition in assay [1] (setting [7]) is 31%; in assay [1] (setting [8]) it was 91% (active); in assay [1] (at 50.0 µM), 86.5% (active); in assay [2] (setting [7]) it was 33%; in assay [2] (setting [8]), 96% (active); in assay [2] (at 50.0 µM), 91.4% (active). The growth inhibition in assay [3] (setting [7]) is 24%; in assay [3] (setting [8]) it was 83% (active); in assay [3] (at 50.0 µM), 90.6% (active); in assay [4] (setting [7]), 17%; in assay [4] (setting [8]), 46%; in assay [4] (at 50.0 µM), 88.8% (active). The growth inhibition in assay [5] (setting [7]) was 9%; in assay [5] (setting [8]), 78% (active); in assay [5] (at 50.0 µM), 89.3% (active); in assay [6] (setting [7]) it was 35%; in assay [6] (setting [8]), 92% (active); in assay [6] (at 50.0 µM) it was 87% (active).
For `[Cl][Sn]1([c]2ccccc2)[O]CCNCC[O]1`, the growth inhibition in assay [1] (setting [7]) was 22%; in assay [1] (setting [8]), 97% (active); in assay [1] (at 50.0 µM) it was 88.1% (active); in assay [2] (setting [7]), 9%; in assay [2] (setting [8]), 99% (active); in assay [2] (at 50.0 µM) it was 91.2% (active). The growth inhibition was 12% in assay [3] (setting [7]); 99% (active) in assay [3] (setting [8]); 90.8% (active) in assay [3] (at 50.0 µM); 6% in assay [4] (setting [7]); 97% (active) in assay [4] (setting [8]); 91.8% (active) in assay [4] (at 50.0 µM). Besides, the growth inhibition was 9% in assay [5] (setting [7]); 98% (active) in assay [5] (setting [8]); 90% (active) in assay [5] (at 50.0 µM); 19% in assay [6] (setting [7]); 97% (active) in assay [6] (setting [8]); 91.8% (active) in assay [6] (at 50.0 µM).
As for `O=C1C(=O)c2ccccc2-c2ccccc21.O=C1C(=O)c2ccccc2-c2ccccc21.[Hg]`, the growth inhibition in assay [1] (setting [7]) was 100% (active); in assay [1] (setting [8]) it was 96% (active); in assay [1] (at 50.0 µM), 12.2%; in assay [2] (setting [7]), 100% (active); in assay [2] (setting [8]) it was 97% (active); in assay [2] (at 50.0 µM), -7.3%. For the same compound, the growth inhibition is 100% (active) in assay [3] (setting [7]); 96% (active) in assay [3] (setting [8]); -6.8% in assay [3] (at 50.0 µM); 100% (active) in assay [4] (setting [7]); 97% (active) in assay [4] (setting [8]); 29.8% in assay [4] (at 50.0 µM). Moreover, the growth inhibition in assay [5] (setting [7]) is 100% (active); in assay [5] (setting [8]) it was 96% (active); in assay [5] (at 50.0 µM), -13.8%; in assay [6] (setting [7]), 98% (active); in assay [6] (setting [8]), 93% (active); in assay [6] (at 50.0 µM) it was 12.3%.
Regarding `Cc1ccc2ccccc2c1NC1=NCCO1`, the growth inhibition in assay [1] (setting [7]) is 24%; in assay [1] (setting [8]) it was 45%; in assay [1] (at 50.0 µM), -15.6%; in assay [2] (setting [7]), 25%; in assay [2] (setting [8]), 20%; in assay [2] (at 50.0 µM), -10.9%. For the same compound, the growth inhibition is 21% in assay [3] (setting [7]); 11% in assay [3] (setting [8]); -5.65% in assay [3] (at 50.0 µM); 17% in assay [4] (setting [7]); 26% in assay [4] (setting [8]); 17% in assay [4] (at 50.0 µM). Also, the growth inhibition in assay [5] (setting [7]) is 18%; in assay [5] (setting [8]), 6%; in assay [5] (at 50.0 µM) it was 11.8%; in assay [6] (setting [7]), 30%; in assay [6] (setting [8]), 17%; in assay [6] (at 50.0 µM) it was -10.1%.
In the case of `CC[n+]1c(-c2ccccc2)c2cc(N)ccc2c2ccc(N)cc21`, the growth inhibition in assay [1] (setting [7]) is 39% and 29%; in assay [1] (setting [8]) it was 91% (active) and 92% (active); in assay [1] (at 50.0 µM), 81.6% (active) and 83.3% (active); in assay [2] (setting [7]) it was 7% and -18%; in assay [2] (setting [8]), 45% and 13%; in assay [2] (at 50.0 µM), 3.7% and 3.85%. Further, the growth inhibition in assay [3] (setting [7]) was -4% and -13%; in assay [3] (setting [8]), 16% and 27%; in assay [3] (at 50.0 µM), 23.3% and 32.1%; in assay [4] (setting [7]) it was 2% and -6%; in assay [4] (setting [8]), 27% and 40%; in assay [4] (at 50.0 µM), 11.8% and 34.9%. Further, the growth inhibition in assay [5] (setting [7]) is -7% and -2%; in assay [5] (setting [8]), 27% and 24%; in assay [5] (at 50.0 µM), 52.9% and 5.2%; in assay [6] (setting [7]), -17% and -4%; in assay [6] (setting [8]), 25% and 20%; in assay [6] (at 50.0 µM), 20.2% and 34.6%.
In the case of `N#C[S-].[Nd+3].c1cnc2c(c1)ccc1cccnc12.c1cnc2c(c1)ccc1cccnc12.c1cnc2c(c1)ccc1cccnc12`, the growth inhibition was 91% (active) in assay [1] (setting [7]); 99% (active) in assay [1] (setting [8]); 93% (active) in assay [1] (at 50.0 µM); 98% (active) in assay [2] (setting [7]); 100% (active) in assay [2] (setting [8]); 94.8% (active) in assay [2] (at 50.0 µM). Further, the growth inhibition in assay [3] (setting [7]) is 98% (active); in assay [3] (setting [8]), 99% (active); in assay [3] (at 50.0 µM), 94.2% (active); in assay [4] (setting [7]) it was 93% (active); in assay [4] (setting [8]), 98% (active); in assay [4] (at 50.0 µM), 93.7% (active). Further, the growth inhibition was 98% (active) in assay [5] (setting [7]); 99% (active) in assay [5] (setting [8]); 93.2% (active) in assay [5] (at 50.0 µM); 98% (active) in assay [6] (setting [7]); 99% (active) in assay [6] (setting [8]); 92.8% (active) in assay [6] (at 50.0 µM).
For `O=[N+]([O-])c1ccc(O)c(Cl)c1`, the growth inhibition in assay [1] (setting [7]) is -3%; in assay [1] (setting [8]), 41%; in assay [1] (at 50.0 µM), 68.7%; in assay [2] (setting [7]), -2%; in assay [2] (setting [8]) it was 54%; in assay [2] (at 50.0 µM) it was 78.9% (active). In addition, the growth inhibition is -4% in assay [3] (setting [7]); 44% in assay [3] (setting [8]); 66% in assay [3] (at 50.0 µM); -12% in assay [4] (setting [7]); 57% in assay [4] (setting [8]); 52.2% in assay [4] (at 50.0 µM). In addition, the growth inhibition in assay [5] (setting [7]) is -5%; in assay [5] (setting [8]) it was 25%; in assay [5] (at 50.0 µM), 64.5%; in assay [6] (setting [7]), -5%; in assay [6] (setting [8]) it was 53%; in assay [6] (at 50.0 µM) it was 70.8% (active).

Values taken from PubChem BioAssay (NCI).
